Source: PubChem BioAssay (National Center for Advancing Translational Sciences (NCATS))
Compounds with a hit are over-represented: about 21% of the library has one in this group of screens.
Pf growth 96h = Primary qHTS for delayed death inhibitors of the malarial parasite plastid, 96 hour incubation; P. falciparum luciferase reporter growth, 96 h; Potency, µM (highest dose often 28.7 µM), for inactives: at the top dose activity change, negative = inhibition, actives largely listed as inhibitors; actives 6.9% (n = 320,000); AID 504834, 2011; also: potency is read from the fitted curve at half-maximal effect; % is scaled to controls: 0 for no effect and ±100 for the full control effect
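Plates of compound plus infected erythrocytes (2% hematocrit, 0.05% parasitemia final) incubate 96 hours, 37 C, 5% CO2. Detection reagent added; reduced luminescence from the parasites' luciferase reporter flags inhibition.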
Shiga inhibitor = A qHTS for Small Molecule Inhibitors of Shiga Toxin. inhibition, % at 38.7 µM. AID 2315, 2010. actives 9.2% (n = 290,000). Vero cells, Shiga toxin protein synthesis inhibition reporter; in the data active = inhibition mostly above about 28%, no sharp cut-off; inactive = mostly below about 43%; also: 0% is about no effect
Pf growth 48h = Primary qHTS for delayed death inhibitors of the malarial parasite plastid, 48 hour incubation; Potency, µM (series often up to 28.7 µM), without a hit: top-dose activity change, negative = inhibition, most hits filed as inhibitors; actives 5.9% (n = 310,000); AID 504832, 2011; P. falciparum luciferase growth in erythrocytes, 48 h; also: potency is read from the fitted curve at half-maximal effect; % is scaled to controls: 0 for no effect and ±100 for the full control effect
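Firefly luciferase activity from engineered P. falciparum reports growth; inhibitors lower the luminescent signal. Cultures contained 2% hematocrit erythrocytes at 0.1% final parasitemia.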
Cycloheximide cs = Cycloheximide Counterscreen for Small Molecule Inhibitors of Shiga Toxin | actives 12% (n = 300,000) | max response, % | cell reporter, cycloheximide protein synthesis inhibition counterscreen; in the data active = max response mostly above about 13%, no sharp cut-off; inactive = mostly below about 14%; also: read at 38.3 µM for the half of the compounds with a filed dose; 0% is about no effect
NS1 function inh = qHTS Assay for Inhibitors of Influenza NS1 Protein Function. AID 2326, 2010. Potency, µM (titrated, usually from 46.1 µM), for inactives: at the highest dose activity, positive = more growth. actives 0.4% (n = 270,000); calls by dose curve; also: potency is read from the fitted curve at half-maximal effect; actives are rising curves; nearly all actives have a fitted effect of over 50% in size
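A cell-based growth assay was used: compounds that relieve NS1-induced slow growth of budding yeast raise OD600. Assay medium was yeast nitrogen base with ammonium sulphate and -URA supplement, pH 6.0, with 2% galactose.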
An asterisk follows results filed as active; ! = repeats disagree. Unless noted, calls follow the shape of the dose curve; as a rule, active = well fitted inhibition curve with a large enough effect; inconclusive = small, poorly fitted or top-dose-only effect, or another doubt; inactive = no such curve, though single readings can be large or run the other way.

For COc1cccc(NC(=O)CN(C)C(=O)CSCC(=O)Nc2ccc(C)cc2)c1 the results were Pf growth 96h 0% and Pf growth 48h -10%.
Screening COc1ccccc1COc1ccc2c(C)c(CC(=O)O)c(=O)oc2c1C returned Pf growth 96h 6.6µM*, Shiga inhibitor -6, Pf growth 48h 1%, Cycloheximide cs -2 and NS1 function inh 13%.
Screening Cc1ccc(NC(=O)CN(C)S(=O)(=O)c2cccc3cccnc23)cc1C returned Pf growth 96h 13µM*, Shiga inhibitor 15, Pf growth 48h 15%, Cycloheximide cs -1 and NS1 function inh 12%.
`COc1ccc(C(=O)Nc2c(N)nc(SCC(=O)NCC3CCCO3)[nH]c2=O)cc1` (centres undefined) gave Pf growth 96h 17%, Shiga inhibitor -11, Pf growth 48h 39%, Cycloheximide cs -1 and NS1 function inh 3%.
Screening O=C(Nc1ccc(F)cc1F)Nc1csc2ccccc12 returned Pf growth 96h inconclusive, Shiga inhibitor 117*, Pf growth 48h 4.7µM*, Cycloheximide cs 42* and NS1 function inh -55%.
For CCN(CC)c1ccc(NS(=O)(=O)c2ccc(-c3ccc(=O)[nH]n3)o2)c(C)c1 the results were Pf growth 96h -4%, Shiga inhibitor -5, Pf growth 48h inconclusive, Cycloheximide cs 7 and NS1 function inh -1%.
For CC(C)CNC(=O)C1CCCN(C(=O)NCc2ccccc2)C1 (centres undefined) the results were Pf growth 96h 4.7µM*, Shiga inhibitor -12, Pf growth 48h 4%, Cycloheximide cs -1 and NS1 function inh -1%.
`Cc1c(C(=O)N2CCC[C@H]2C(N)=O)oc2c(F)cccc12` gave Pf growth 96h 159%, Shiga inhibitor 20, Pf growth 48h 13%, Cycloheximide cs 29* and NS1 function inh 6%.
Screening O=C(O)CNC(=O)c1ccc(S(=O)(=O)N2CCOCC2)cc1 returned Pf growth 96h -14%, Shiga inhibitor -10, Cycloheximide cs -4 and NS1 function inh -2%.
`CCC(C(=O)O/N=C(\N)c1ccc(Cl)cc1)c1ccccc1` (centres undefined) gave Pf growth 96h inconclusive, Shiga inhibitor -1, Cycloheximide cs 9 and NS1 function inh 1%.
`C[C@@H]1C=C[C@](Cc2ccccc2)(C(=O)NCC2CC2)N1C(=O)c1ccccc1` gave Pf growth 96h inconclusive, Shiga inhibitor 173*, Pf growth 48h 23%, Cycloheximide cs 70* and NS1 function inh 2%.
For CSc1nsc(SCC(=O)N2CCCCC2)n1 the results were Pf growth 96h -4%, Shiga inhibitor 93*, Pf growth 48h 80% and Cycloheximide cs 53*.
For CCCN1CCN(CC(=O)Nc2nc3ccccc3s2)CC1 the results were Pf growth 96h 11%, Shiga inhibitor 19, Pf growth 48h -2%, Cycloheximide cs 13 and NS1 function inh 4%.
For COc1ccc(NC(=O)/C(=C\c2ccc(F)cc2)NC(=O)c2ccco2)cc1 the results were Pf growth 96h 6%, Shiga inhibitor -5, Pf growth 48h -10%, Cycloheximide cs -11 and NS1 function inh -9%.
For CN(C)C(CNC(=O)c1coc2ccccc2c1=O)c1ccccc1 (centres undefined) the results were Pf growth 96h 5%, Shiga inhibitor 22, Pf growth 48h 0%, Cycloheximide cs 14 and NS1 function inh 3%.
For Cc1cc(C)n(-c2nc3ccccc3c(=O)n2OCC(=O)N(C)C)n1 the results were Pf growth 96h 2%, Shiga inhibitor 6, Pf growth 48h inconclusive, Cycloheximide cs 5 and NS1 function inh -6%.
For O=C(Cc1c(F)cccc1Cl)Nc1ccccn1 the results were Pf growth 96h inconclusive, Shiga inhibitor 37*, Pf growth 48h 48%, Cycloheximide cs 10 and NS1 function inh 3%.
O=C(CCNC(=O)c1ccco1)Nc1ccc(OC(F)F)cc1 was read as Pf growth 96h 88%, Shiga inhibitor -8, Pf growth 48h 8%, Cycloheximide cs -1 and NS1 function inh 1%.
For CC(C)CN(CC(C)C)C(=O)c1cccc(S(=O)(=O)N2CCc3ccccc32)c1 the results were Pf growth 96h inconclusive, Shiga inhibitor -4, Pf growth 48h -11% and Cycloheximide cs -3.
For O=C(COC(=O)c1ccc2c(c1)OCO2)Nc1ccccc1Cl the results were Pf growth 96h inconclusive and Pf growth 48h 17%.
For COc1ccccc1N1CCN(C2CCCN(Cc3c(F)cccc3F)C2)CC1 (centres undefined) the results were Pf growth 96h -62%, Shiga inhibitor -1, Pf growth 48h 16%, Cycloheximide cs -3 and NS1 function inh -6%.
`CCn1c(=N)n(CC(O)c2ccccc2)c2ccccc21` (centres undefined) gave Pf growth 96h -9%, Shiga inhibitor -16, Pf growth 48h inconclusive, Cycloheximide cs 1 and NS1 function inh 19%.
COc1cccc(-c2cc(C(=O)Nc3ccc([N+](=O)[O-])cn3)c3ccccc3n2)c1 was read as Pf growth 96h -6%, Shiga inhibitor -6, Pf growth 48h inconclusive, Cycloheximide cs 3 and NS1 function inh 9%.
For O=C(/C=C/c1ccccc1)Nc1cccnc1Cl the results were Pf growth 96h 178%, Shiga inhibitor 105*, Pf growth 48h 187%, Cycloheximide cs 42* and NS1 function inh -11%.
`COc1ccc(C(CNC(=O)C2CC2)N(C)C)cc1` (centres undefined) gave Pf growth 96h 0%, Shiga inhibitor 27*, Pf growth 48h 120%, Cycloheximide cs 17* and NS1 function inh 17%.
For COc1ccc(C(=O)NC(C)c2nnc(SCC(=O)NC3CCCC3)n2C)cc1 (centres undefined) the results were Pf growth 96h 10%, Shiga inhibitor 6, Pf growth 48h 2%, Cycloheximide cs -6 and NS1 function inh -1%.
COc1ccc(C(O)(CCC(C)C)C(CN2CCOCC2)c2ccc(Cl)cc2)cc1 (centres undefined) was read as Pf growth 96h -24%, Shiga inhibitor 5, Pf growth 48h 1.7µM*, Cycloheximide cs -3 and NS1 function inh 2%.
CCOC(=O)/C(C#N)=C/Nc1ccccc1NS(=O)(=O)c1ccc2c(c1)OCCO2 was read as Pf growth 96h 12µM* and Pf growth 48h 9.3µM*.
For COc1ccc(C(=O)Oc2c(C)occc2=O)cc1OC the results were Pf growth 96h 50%, Shiga inhibitor -3, Pf growth 48h 2%, Cycloheximide cs -3 and NS1 function inh -1%.
For Nc1ccccc1C#CC(=O)c1ccccc1 the results were Pf growth 96h 3%, Shiga inhibitor -2, Pf growth 48h inconclusive, Cycloheximide cs -1 and NS1 function inh -68%.
For O=C(N/N=C/C(Br)=C/c1ccccc1)c1ccc([N+](=O)[O-])cc1 the results were Pf growth 96h 18%, Shiga inhibitor 4, Pf growth 48h -8%, Cycloheximide cs 11 and NS1 function inh -6%.
O=C(Nc1nc2ccccc2s1)c1ccc([N+](=O)[O-])o1 was read as Pf growth 96h inconclusive, Shiga inhibitor 48*, Pf growth 48h -11%, Cycloheximide cs 33* and NS1 function inh 0%.
